Hits are enriched below; roughly 19% of the tested compounds scored in any of these assays.
VP16 counter – VP16 counterscreen qHTS for inhibitors of ROR gamma transcriptional activity | Drosophila S2 Gal4-VP16 UAS-luciferase, luminescence, 20 h | Potency, µM (doses to about 53.6 µM), for the others: at the highest dose activity, negative = inhibition, most hits filed as inhibitors | 310,000 compounds, 3.5% hits;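 note: Gal4-VP16 expression switched on by copper sulfate through the metallothionein promoter; nearly all actives have a fitted effect of over 50% in size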
DT40 TDP1 no CPT – qHTS for Inhibitors of human tyrosyl-DNA phosphodiesterase 1 (TDP1): qHTS in cells in absence of CPT. DT40 Tdp1-/- hTDP1 cells, no CPT, ATP luminescence, 48 h. Potency, µM (top dose mostly 46.2 µM), for inactives: at the top dose activity change, negative = growth inhibition, usual class: inhibitors. 420,000 compounds, 15% hits. AID 686978, 2013; note: nearly all actives have a fitted effect of over 55% in size
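Chicken DT40 Tdp1-/- cells stably complemented with human TDP1 were seeded at 400 cells/well with DMSO in place of 20 nM camptothecin. After compound pinning, cells grew at least 48 hr at 37 °C; viability read by CellTiter-Glo luminescence.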
TDP1 inh – qHTS Assay for Inhibitors of Tyrosyl-DNA Phosphodiesterase (TDP1) | Tyrosyl-DNA phosphodiesterase 1 (Homo sapiens), Q9NUW8 | AID 485290, 2010 | 350,000 compounds, 0.28% hits | Potency, µM (highest dose often 130 µM), without a hit: top-dose activity change, negative = inhibition, actives largely listed as inhibitors | recombinant TDP1, AlphaScreen DNA substrate cleavage; note: nearly all actives have a fitted effect of over 40% in size
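Recombinant E. coli-expressed Tdp1 (1 nM) preincubated with compound 15 min at RT, then 5'-biotin/3'-phosphotyrosine-FITC DNA substrate (15 nM) added for 5 min. AlphaScreen beads (10 ug/ml) added, 10 min RT; tyrosine-FITC cleavage read as signal loss.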
TDP1 cell CPT – qHTS for Inhibitors of human tyrosyl-DNA phosphodiesterase 1 (TDP1): qHTS in cells in presence of CPT; chicken DT40 Tdp1-/-;hTDP1 cells + 20 nM CPT, ATP luminescence, 48 h; Potency, µM (doses to about 46.2 µM), without a hit: at the top dose activity change, negative = growth inhibition, actives largely listed as inhibitors; 420,000 compounds, 12% hits; AID 686979, 2013; note: nearly all actives have a fitted effect of over 55% in size
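Cell growth measured by CellTiter-Glo luminescence after a minimum 48 h, 37 C compound exposure with 20 nM CPT in Tdp1-knockout DT40 cells stably expressing hTDP1, seeded 400/well; qHTS titration format.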
RORg inh – qHTS for inhibitors of ROR gamma transcriptional activity; Drosophila S2 Gal4-RORgamma UAS-luciferase reporter, 20 h; Potency, µM (series often up to 53.6 µM), inactives show top-dose activity change, negative = inhibition, actives largely listed as inhibitors; 310,000 compounds, 5.4% hits; AID 2551, 2010; note: nearly all actives have a fitted effect of over 60% in size
Target sequence (P51450 whole entry, looked up, the tested form may be a part): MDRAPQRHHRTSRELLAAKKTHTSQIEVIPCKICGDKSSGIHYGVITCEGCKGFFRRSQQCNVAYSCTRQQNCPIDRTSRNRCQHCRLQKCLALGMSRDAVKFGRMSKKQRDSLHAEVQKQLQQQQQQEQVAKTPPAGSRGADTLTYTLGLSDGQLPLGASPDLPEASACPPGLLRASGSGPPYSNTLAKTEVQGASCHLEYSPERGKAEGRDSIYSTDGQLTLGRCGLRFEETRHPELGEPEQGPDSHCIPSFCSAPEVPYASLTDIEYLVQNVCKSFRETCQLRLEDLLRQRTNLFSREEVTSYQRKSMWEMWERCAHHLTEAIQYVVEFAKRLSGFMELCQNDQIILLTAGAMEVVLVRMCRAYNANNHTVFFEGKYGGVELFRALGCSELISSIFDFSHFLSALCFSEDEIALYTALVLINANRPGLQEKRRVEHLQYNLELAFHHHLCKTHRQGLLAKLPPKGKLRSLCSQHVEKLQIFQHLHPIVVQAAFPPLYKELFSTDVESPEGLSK
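Schneider cells (Drosophila), stable Gal4 DBD–ROR gamma + UAS-luc; 1 hr cmpd preincubation; Cu2+ induction 700 uM final; 20 hr ambient; luminescence.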
* hit, by the source's call; [ ] = remark or other dose. Calls come from the whole dose curve; as a rule, active = well fitted curve in the direction sought with a large enough effect; inconclusive = small, poorly fitted or top-dose-only effect, or another doubt; inactive = no such curve, though single readings can be large; an effect the other way counts as inactive or inconclusive. % is set by controls: 0 for no effect and ±100 for the full control effect; potency is the fitted concentration of half-maximal effect.

How did COc1cc2cc(C(=O)N(C)C3CCS(=O)(=O)C3)[nH]c2cc1OC (stereo unspecified) do in these assays?
VP16 counter: 2%; DT40 TDP1 no CPT: 16%; TDP1 inh: 4%; TDP1 cell CPT: -1%; RORg inh: 20µM*

What do the screens show for `O=C(Nc1ccncc1)c1ccc(Cl)c(S(=O)(=O)N2CCCCC2)c1`?
DT40 TDP1 no CPT: 16µM*; TDP1 inh: 2%; TDP1 cell CPT: 13µM*

Results for Cc1nc2ccccc2c(=O)n1/N=C/c1ccccc1F ?
VP16 counter: inconclusive; DT40 TDP1 no CPT: 4%; TDP1 cell CPT: -4%; RORg inh: 28%

Results for CS(=O)(=O)N1CCSC1c1ccc(Br)cc1 (stereo unspecified) ?
VP16 counter: 3%; DT40 TDP1 no CPT: 15%; TDP1 inh: 1%; TDP1 cell CPT: -12%; RORg inh: 4%

How did Cc1ccc(-c2nnc(Nc3cccc(O)c3)c3ccccc23)cc1S(=O)(=O)N1CCN(C)CC1 do in these assays?
DT40 TDP1 no CPT: 18µM*; TDP1 cell CPT: inconclusive

How did COc1ccc(NC(=O)c2c(-c3c(Cl)cccc3Cl)noc2C)c(OC)c1 do in these assays?
VP16 counter: -10%; DT40 TDP1 no CPT: inconclusive; TDP1 inh: 6%; TDP1 cell CPT: inconclusive; RORg inh: 25%

What do the screens show for `CCCCNc1nnc(SCC(=O)c2c(N)n(CCC)c(=O)[nH]c2=O)s1`?
DT40 TDP1 no CPT: -16%; TDP1 inh: 1%; TDP1 cell CPT: -17%

Results for C1=C(CCNc2nnnn2-c2ccccc2)CCCC1 ?
VP16 counter: -6%; DT40 TDP1 no CPT: inconclusive; TDP1 inh: 6%; TDP1 cell CPT: 18µM*; RORg inh: -2%

What do the screens show for `COC(=O)/C=C1/SC(=NC(=O)c2ccccc2)NC1=O`?
VP16 counter: -7%; DT40 TDP1 no CPT: 21µM*; TDP1 inh: -3%; TDP1 cell CPT: inconclusive; RORg inh: 35%

What do the screens show for `CCCCN(CCCC)CCn1cnc2c([nH]c3ccc(OC)cc32)c1=O`?
VP16 counter: -9%; DT40 TDP1 no CPT: inconclusive; TDP1 inh: 5%; TDP1 cell CPT: inconclusive; RORg inh: -22%

Results for CCOc1ccc(-n2c(SCC(=O)Nc3cc(C)on3)nc3c(c2=O)SCC3)cc1 ?
VP16 counter: -10%; DT40 TDP1 no CPT: inconclusive; TDP1 inh: -4%; TDP1 cell CPT: 0%; RORg inh: 34%

Results for c1ccc(-c2nn[nH]n2)c(Nc2cccc3c2CCCC3)c1 ?
VP16 counter: -22%; TDP1 inh: 20%; RORg inh: 18%

How did O=C(CCl)Nc1cccc(-c2cnc3ccccc3n2)c1 do in these assays?
VP16 counter: -8%; DT40 TDP1 no CPT: 2.3µM*; TDP1 inh: 5%; TDP1 cell CPT: 2.9µM*; RORg inh: 6%

What do the screens show for `CC(C)Cc1ccc(CN2CCCC(NC(=O)c3cnc4ccccn4c3=O)C2)cc1` (stereo unspecified)?
DT40 TDP1 no CPT: 23µM*; TDP1 cell CPT: 23µM*

Results for C=CCn1c(=O)c2c(C)c(C)sc2n2c(Nc3ccccc3)nnc12 ?
VP16 counter: -2%; DT40 TDP1 no CPT: 23µM*; TDP1 inh: -2%; TDP1 cell CPT: 23µM*; RORg inh: -3%

Results for CCCCOC(=O)c1cccc(NC(=O)/C=C/c2ccccc2Cl)c1 ?
DT40 TDP1 no CPT: 21µM*; TDP1 inh: 0%[12.3 µM]; TDP1 cell CPT: inconclusive

Results for COC(=O)c1sc(NC(=O)c2ccc([N+](=O)[O-])o2)c(C#N)c1C ?
VP16 counter: -7%; DT40 TDP1 no CPT: 6.5µM*; TDP1 inh: 4%; TDP1 cell CPT: 9.2µM*; RORg inh: inconclusive

What do the screens show for `COc1ccc(C)cc1NC(=O)C1CC1c1ccccc1` (stereo unspecified)?
DT40 TDP1 no CPT: -1%; TDP1 cell CPT: 4%

How did C/C(CCC(=O)OC[C@@H]1O[C@H](C#Cc2ccccc2)C=C[C@@H]1Oc1ccc(C)cc1)=N/O[C@@H](C)CN1CCCc2nc(C)c(C)cc21 do in these assays?
VP16 counter: 0%[10 µM]; TDP1 inh: 11%[21 µM]; RORg inh: -4%[10 µM]

Screening data (PubChem BioAssay)
